The nature of test [1]: antimalarial activity against Dd2 strain (AID 2302;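 active = growth inhibition above 50% at the single 2 µM test dose, taken to imply half-maximal potency below 2 µM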;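 note: 0% = DMSO untreated growth and 100% = chloroquine plus artemisinin killed control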). The note with it: P. falciparum Dd2 in RBCs, LDH growth readout, 72 h; at 2 µM; stronger effect = higher value.
Test [2] in a line: HepG2 cytotoxicity, primary screen, cytotoxicity control for P. falciparum antimalarial project, cell-based, ATP luminescence (AID 2303;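 active = inhibition above 50%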;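 note: 0% = DMSO wells and 100% = digitonin-killed cells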). The note with it: HepG2 viability, 24-48 h, at 10 µM, stronger effect = higher value.
Test [3] concerns the target L-lactate dehydrogenase (Plasmodium falciparum (isolate CDC / Honduras)) (UniProt Q27743). Briefly: PfLDH activity inhibition – cell lysate, 3D7 strain, counter-screen for P. falciparum growth inhibition project (AID 2304).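 Note: 0% = vehicle and 100% = reference inhibitor.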 The note with it: P. falciparum 3D7 crude extract, LDH APAD/NBT absorbance; at 2 µM; stronger effect = higher value. In general terms: The purpose of a counterscreen is to sort out artefacts and off-target activity.

Test [4] can be described thus: inhibition of 3D7 malaria parasite growth – strain 3D7 (AID 2306).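 Note: 0% = DMSO wells and 100% = chloroquine plus artemisinin control wells.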 The note with it: P. falciparum 3D7 erythrocytic growth, LDH absorbance, 72 h; at 2 µM; stronger effect = higher value.
In test [5] the target is Calcium-dependent protein kinase 1 (Plasmodium falciparum (isolate 3D7)) (UniProt P62344). Put plainly: PfCDPK1 kinase inhibitors, biochemical, TCAMS library (AID 1159585; cut-off not given, nearly all actives have IC50 up to about 0.98 µM;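 note: inhibitors leave more ATP so luminescence rises with inhibition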). The note with it: recombinant PfCDPK1, Kinase-Glo ATP depletion luminescence. On the technique in general: Kinase-Glo reads ATP consumption through a luciferase reaction.
The target in test [6] is Plasmodium falciparum protein kinase 6 (PK6, PF3D7_1337100) (UniProt Q8IDW1). Briefly: PfPK6 kinase inhibitors, biochemical, TCAMS library (AID 1159586). The note with it: recombinant PfPK6, Kinase-Glo ATP depletion luminescence.
Test [7] has as its target Protein kinase 7 (PK7), Plasmodium falciparum 3D7 (PF3D7_0213400) (UniProt Q7YTF7). Put plainly: inhibition of Plasmodium PK7 catalytic activity – biochemical, TCAMS antimalarial set, Kinase-Glo luminescence (AID 1159587). The conditions noted are these: recombinant PfPK7, Kinase-Glo ATP depletion luminescence.
Test [8] concerns the target Calcium-dependent protein kinase 4 (Plasmodium falciparum (isolate 3D7)) (UniProt Q8IBS5). Put plainly: PfCDPK4 kinase inhibitors, biochemical, TCAMS library (AID 1159588; cut-off not given, nearly all actives have IC50 up to about 0.91 µM). The conditions noted are these: recombinant PfCDPK4, Kinase-Glo ATP depletion luminescence.

Unmarked numbers belong to inactive results. For some of these results: Measured potencies and affinities stand elsewhere. Calls of active or inactive are those of the source. Unless noted, the rule behind the calls is not given here.

As a reminder, the inhibition is the drop in the measured response relative to a control, in per cent.

Chain of Plasmodium falciparum protein kinase 6 (PK6, PF3D7_1337100) (Q8IDW1 1-305): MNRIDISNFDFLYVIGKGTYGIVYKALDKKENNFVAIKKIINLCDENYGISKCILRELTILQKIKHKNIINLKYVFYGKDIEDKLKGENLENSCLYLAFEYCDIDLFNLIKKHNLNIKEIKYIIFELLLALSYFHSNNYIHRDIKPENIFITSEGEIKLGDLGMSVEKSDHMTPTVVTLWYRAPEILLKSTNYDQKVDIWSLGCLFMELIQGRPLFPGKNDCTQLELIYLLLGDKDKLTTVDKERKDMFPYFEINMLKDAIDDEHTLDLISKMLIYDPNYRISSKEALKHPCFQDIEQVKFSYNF
Chain of L-lactate dehydrogenase (Plasmodium falciparum (isolate CDC / Honduras)) (Q27743 whole entry, looked up): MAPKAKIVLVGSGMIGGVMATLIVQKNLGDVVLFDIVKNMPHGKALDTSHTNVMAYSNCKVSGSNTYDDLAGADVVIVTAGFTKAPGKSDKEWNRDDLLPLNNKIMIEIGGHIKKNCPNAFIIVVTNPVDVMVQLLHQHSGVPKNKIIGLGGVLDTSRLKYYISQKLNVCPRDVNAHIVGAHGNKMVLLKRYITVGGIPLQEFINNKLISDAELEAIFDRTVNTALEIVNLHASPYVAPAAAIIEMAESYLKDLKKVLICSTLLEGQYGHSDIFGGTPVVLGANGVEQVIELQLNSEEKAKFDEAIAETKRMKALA
Chain of Calcium-dependent protein kinase 1 (Plasmodium falciparum (isolate 3D7)) (P62344 whole entry, looked up): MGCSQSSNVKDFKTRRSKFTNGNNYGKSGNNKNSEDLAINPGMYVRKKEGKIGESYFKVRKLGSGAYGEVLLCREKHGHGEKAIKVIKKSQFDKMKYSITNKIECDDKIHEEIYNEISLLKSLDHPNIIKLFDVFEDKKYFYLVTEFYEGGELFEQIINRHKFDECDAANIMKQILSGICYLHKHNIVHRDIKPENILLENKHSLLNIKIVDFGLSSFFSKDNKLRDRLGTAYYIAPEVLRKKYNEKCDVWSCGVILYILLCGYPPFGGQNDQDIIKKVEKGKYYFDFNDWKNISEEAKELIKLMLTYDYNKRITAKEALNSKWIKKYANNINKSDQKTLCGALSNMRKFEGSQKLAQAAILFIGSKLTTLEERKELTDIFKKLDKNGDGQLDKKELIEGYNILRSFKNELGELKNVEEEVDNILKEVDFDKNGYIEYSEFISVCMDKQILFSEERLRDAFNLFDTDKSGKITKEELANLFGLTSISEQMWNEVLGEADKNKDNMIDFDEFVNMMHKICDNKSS
Chain of Protein kinase 7 (PK7), Plasmodium falciparum 3D7 (PF3D7_0213400) (Q7YTF7 1-343): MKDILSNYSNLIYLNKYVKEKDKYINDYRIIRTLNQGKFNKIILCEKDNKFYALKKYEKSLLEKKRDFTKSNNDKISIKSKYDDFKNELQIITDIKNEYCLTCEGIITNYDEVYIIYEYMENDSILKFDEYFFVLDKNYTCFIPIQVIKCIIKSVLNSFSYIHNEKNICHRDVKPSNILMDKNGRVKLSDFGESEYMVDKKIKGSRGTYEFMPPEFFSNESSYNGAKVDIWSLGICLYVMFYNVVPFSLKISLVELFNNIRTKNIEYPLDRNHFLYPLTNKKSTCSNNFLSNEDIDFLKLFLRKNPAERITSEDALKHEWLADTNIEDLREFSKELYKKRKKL
Chain of Calcium-dependent protein kinase 4 (Plasmodium falciparum (isolate 3D7)) (Q8IBS5 whole entry, looked up): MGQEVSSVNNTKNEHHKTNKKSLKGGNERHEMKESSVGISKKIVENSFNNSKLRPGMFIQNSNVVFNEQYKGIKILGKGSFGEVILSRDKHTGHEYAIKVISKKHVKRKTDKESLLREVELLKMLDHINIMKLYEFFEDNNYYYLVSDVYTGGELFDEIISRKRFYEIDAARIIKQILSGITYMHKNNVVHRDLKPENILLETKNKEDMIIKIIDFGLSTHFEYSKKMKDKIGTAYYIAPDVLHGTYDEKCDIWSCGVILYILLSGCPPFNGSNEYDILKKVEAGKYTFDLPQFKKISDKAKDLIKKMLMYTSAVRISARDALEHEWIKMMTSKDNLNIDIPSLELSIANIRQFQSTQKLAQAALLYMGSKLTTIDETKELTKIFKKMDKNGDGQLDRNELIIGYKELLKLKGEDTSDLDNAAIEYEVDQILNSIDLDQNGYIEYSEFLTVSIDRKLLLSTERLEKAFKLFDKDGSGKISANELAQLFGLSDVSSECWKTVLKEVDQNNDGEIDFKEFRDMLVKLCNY

As for `COc1cccc(C(NC(=O)c2ccccc2)c2ccc3cccnc3c2O)c1` (stereo not given), the growth inhibition is 41% in test [1] and 89% (active) in test [4]. Also, the inhibition was 52% (active) in test [2] and 2% in test [3]. In addition, the outcome in test [5], in test [6], in test [7] and in test [8] was inactive.
Take `COc1ccc(C2(CNCC(O)c3cccc([N+](=O)[O-])c3)CCCCC2)cc1OC` (stereo not given): the growth inhibition is 85% (active) in test [1] and 95% (active) in test [4]. Besides, the inhibition in test [2] was -2%; in test [3] it was 3%. The outcome in test [5], in test [6], in test [7] and in test [8] was inactive.
Regarding `Cc1ccc(NC(=S)NC2CCN(CCCCCNC(=O)/C=C/c3ccc(Cl)c(Cl)c3)CC2)cc1Cl`, the growth inhibition was 56% (active) in test [1] and 100% (active) in test [4]. The inhibition was 45% in test [2] and 7% in test [3]. The outcome in test [5], in test [6], in test [7] and in test [8] was inactive.
For `COc1ccc(Cl)cc1N1CCN(CCCNC(=O)c2ccc(-c3nc4ccc(C(F)(F)F)cc4[nH]3)c(C)c2)CC1`, the growth inhibition was 14% in test [1] and 95% (active) in test [4]. The inhibition in test [2] is 6%; in test [3], -2%. Also, the outcome in test [5], in test [6], in test [7] and in test [8] was inactive.
For `COCCNCc1cccc(-c2ccc(CNC3CCN(Cc4ccccc4)CC3)cc2)c1`, the growth inhibition in test [1] was 97% (active); in test [4], 100% (active). The inhibition in test [2] is 34%; in test [3], -7%. Besides, the result in test [5], in test [6], in test [7] and in test [8] was inactive.
Turning to `COc1ccc2c(c1)CC(NCc1ccc(-c3ccc4nc[nH]c4c3)cc1)C2` (stereo not given), the figures for the growth inhibition in test [1] and in test [4] were 71% (active) and 100% (active), respectively. The inhibition was 30% in test [2] and 1% in test [3]. For the same compound, the outcome in test [5], in test [6], in test [7] and in test [8] was inactive.
As for `COc1ccc2c(NN=Cc3ccc(N(C)C)cc3)ccnc2c1`, the growth inhibition was 100% (active) in test [1] and 102% (active) in test [4]. Also, the results for the inhibition in test [2] and in test [3] were 12% and -1%, respectively. The outcome in test [5], in test [6], in test [7] and in test [8] was inactive.
For the compound `O=C(/C=C/c1ccc(Cl)c(Cl)c1)NCCCCCCN1CCCN(C(=O)Nc2ccc(F)c(F)c2)CC1`, the figures for the growth inhibition in test [1] and in test [4] were 2% and 89% (active), respectively. Further, the inhibition in test [2] was 72% (active); in test [3], 4%. For the same compound, the outcome in test [5], in test [6], in test [7] and in test [8] was inactive.
Consider `O=C1C(c2ccccc2)=C(Nc2cccc(OC(F)(F)C(F)F)c2)c2ccccc21`, for which the growth inhibition in test [1] and in test [4] was 96% (active) in each case. The inhibition in test [2] was -5%; in test [3], 0%. In addition, the result in test [5], in test [6], in test [7] and in test [8] was inactive.
Turning to `Cn1ncc2c3c(CCN4CCC(NCc5cc6c(cn5)OCC6)CC4)c(Cl)cnc3ccc21`, the growth inhibition in test [1] is 0%; in test [4], 94% (active). The inhibition is 4% in test [2] and 2% in test [3]. Further, the outcome in test [5], in test [6], in test [7] and in test [8] was inactive.
With `COc1ccc(-c2ccc(CNC(=O)c3ccc(C#N)cc3)c(F)c2)cc1CN1CCCN(C)CC1`, the growth inhibition was 1% in test [1] and 90% (active) in test [4]. Besides, the inhibition in test [2] was 6%; in test [3], -10%. For the same compound, the result in test [5], in test [6], in test [7] and in test [8] was inactive.
In the case of `NC1=NC2(CCCCC2)N(OCCCCCCCCNc2nc(N)nc(N)n2)C(N)=N1`, the growth inhibition was 99% (active) in test [1] and 96% (active) in test [4]. Moreover, the inhibition in test [2] is 44%; in test [3] it was -5%. Moreover, the outcome in test [5], in test [6], in test [7] and in test [8] was inactive.
For the compound `Oc1ccc(Cc2cc(Oc3c(I)cc(CCc4ncc[nH]4)cc3I)ccc2O)cc1`, the growth inhibition in test [1] was 32%; in test [4], 101% (active). The inhibition was 10% in test [2] and -3% in test [3]. Also, the outcome in test [5], in test [6], in test [7] and in test [8] was inactive.
Consider `O=C(NCCCCN1CC=C(c2ccc3c(c2OCc2ccccc2)CCCC3)CC1)c1ccc(-c2ccc(C(F)(F)F)cc2)cc1`, for which the growth inhibition in test [1] is 82% (active); in test [4], 97% (active). Further, the inhibition in test [2] is 19%; in test [3], -5%. The result in test [5], in test [6], in test [7] and in test [8] was inactive.
As for `Cc1ccc(C(=O)Nc2ccc(Nc3ccnc4cc(-c5nccs5)ccc34)cc2O)cc1`, the growth inhibition in test [1] and in test [4] was 100% (active) each time. For the same compound, the inhibition is 100% (active) in test [2] and 3% in test [3]. The result in test [5], in test [6], in test [7] and in test [8] was inactive.
On to `Clc1cccc(Cl)c1CCNCC1CCN(CC2CCCCC2)CC1`, for which the growth inhibition in test [1] was 94% (active); in test [4], 98% (active). Besides, the inhibition in test [2] was 39%; in test [3] it was -5%. For the same compound, the result in test [5], in test [6], in test [7] and in test [8] was inactive.
For the compound `CCCCCCCCc1c(C)[nH]c(C)c(C#N)c1=O`, the growth inhibition is 96% (active) in test [1] and 97% (active) in test [4]. The inhibition in test [2] is 0%; in test [3] it was 4%. The result in test [5], in test [6], in test [7] and in test [8] was inactive.
For the compound `CCn1cc2c3c(cc(C(=O)N[C@@H](Cc4ccccc4)[C@H](O)CNCc4cccc(OC)c4)cc31)N(C)S(=O)(=O)CC2`, the growth inhibition in test [1] was 97% (active); in test [4], 99% (active). For the same compound, the inhibition was -12% in test [2] and 0% in test [3]. Moreover, the outcome in test [5], in test [6], in test [7] and in test [8] was inactive.
As to `COc1ccc2c(NN=Cc3cccnc3)cc(C)nc2c1`, the growth inhibition in test [1] is 12%; in test [4] it was 85% (active). For the same compound, the inhibition was -4% in test [2] and -2% in test [3]. The result in test [5], in test [6], in test [7] and in test [8] was inactive.
Consider `CCCCC(CC)CN1C(=O)C(c2ccccc2)(c2ccccc2)N=C1N` (stereo not given), for which the growth inhibition in test [1] was 98% (active); in test [4], 94% (active). The inhibition is 32% in test [2] and 4% in test [3]. The result in test [5], in test [6], in test [7] and in test [8] was inactive.
